ugtP null kill: compounds lethal to S. aureus RN4220 ugtP deletion mutant; OD600 growth, 16 h; AID 1259309; growth inhibition, % (test concentration not listed); 330,000 compounds, 0.54% hits; in the data active = growth inhibition above about 68%
CCHFV vOTU inh: CCHFV vOTU protease inhibition; Pep-AMC fluorescence; inhibition, % at 11.5 µM; 370,000 compounds, 0.55% hits; AID 651958; in the data active = inhibition above about 30%
RN4220 kill: kills Staphylococcus aureus RN4220 | inhibition, % (no concentration beside the values) | 330,000 compounds, 0.33% hits | S. aureus RN4220 growth, OD600, 16 h; in the data active = inhibition above about 85%
VHR inh abs: blocks human VHR1 dual specificity phosphatase | P51452 | recombinant VHR phosphatase, pNPP absorbance | inhibition, % at 13.3 µM | 290,000 compounds, 0.52% hits | AID 1654; in the data active = inhibition above about 50%
Target sequence (P51452 whole entry, looked up): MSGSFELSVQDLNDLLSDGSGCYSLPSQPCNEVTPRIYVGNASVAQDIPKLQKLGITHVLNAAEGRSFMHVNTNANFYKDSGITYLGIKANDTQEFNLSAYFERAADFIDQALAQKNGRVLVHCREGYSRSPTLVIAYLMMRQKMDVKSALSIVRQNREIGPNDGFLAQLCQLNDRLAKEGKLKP
PriA SSB inh: inhibitors of Klebsiella pneumoniae PriA binding to SSB C-terminal tail; inhibition, % at 33 µM; 430,000 compounds, 0.6% hits; AlphaScreen SSBct-PriA binding, biotinylated peptide; AID 1272365; in the data active = inhibition mostly above about 37%, no sharp cut-off; inactive = mostly below about 20%
Each line names hits and unclear results; the compound was inactive in the other large screens; ! = repeats disagree. Shown are actives, neighbours in structure and some others; about 1.5% of the full set was active somewhere.

O=[N+]([O-])c1ccccc1Nc1nc(-c2cccnc2)cs1	PriA SSB inh 51.8
Cc1ccc(NC(=O)C(NC2CCCc3ccccc32)c2ccccc2)cc1Cl (centres undefined)	none
Cc1ccc(S(=O)(=O)Nc2nccs2)cc1[N+](=O)[O-]	none
Cc1cc(C)c(NC(=O)CSc2nccn3nc(-c4ccc(Cl)cc4)cc23)c(C)c1	none (no result: ugtP null kill, CCHFV vOTU inh, RN4220 kill, VHR inh abs)
Cc1ccccc1NC(C)C(=O)N/N=C/c1ccccn1 (centres undefined)	none (no result: ugtP null kill, CCHFV vOTU inh, RN4220 kill, VHR inh abs)
CC(Nc1cccc2ccccc12)C(=O)NN=Cc1ccccn1 (centres undefined)	PriA SSB inh 85 (no result: CCHFV vOTU inh, VHR inh abs)
CC(=O)c1ccc(S(=O)(=O)NCCC(=O)NCCc2c[nH]c3ccccc23)cc1	none (no result: VHR inh abs)
C[C@@H](Cc1ccoc1)NC(=O)c1ccoc1	none (no result: ugtP null kill, CCHFV vOTU inh, RN4220 kill, VHR inh abs)
O=C(Nc1nc2c(s1)CCCC2)C1CCN(c2ccc(-n3cccn3)nn2)CC1	PriA SSB inh 48 (no result: ugtP null kill, CCHFV vOTU inh, RN4220 kill, VHR inh abs)
CCOc1cc(CNCc2ccncc2)cc(Br)c1OCc1ccc(F)cc1	ugtP null kill 93.6
O=C1OC(CN2CCOCC2)CN1N=Cc1ccc([N+](=O)[O-])o1 (centres undefined)	ugtP null kill 100, RN4220 kill 100 (no result: VHR inh abs)
O=C(O)c1cc2ccccc2cn1	PriA SSB inh 75! (no result: VHR inh abs)
O=C(NCc1cccnc1)Nc1ccc(Br)cc1	VHR inh abs 52.8
O=[N+]([O-])c1ccc(O)c2cccnc12	none
CCc1cccc(NC(=O)CCCn2nc(CC)n3c(cc4occc43)c2=O)c1	none
CC(C(=O)NC1C(=O)N2C(C(=O)O)=C(CSc3nnnn3C)CSC12)n1cc(Br)cn1 (centres undefined)	ugtP null kill 99.8, RN4220 kill 100.2
S=C(NCc1ccccn1)Nc1cccc(Cl)c1	none
O=C1OC(CN(Cc2ccccc2)Cc2ccccc2)CN1N=Cc1ccc([N+](=O)[O-])o1 (centres undefined)	ugtP null kill 100 (no result: VHR inh abs)
COc1ccc(-n2cc(-c3ccc(OC)c(OC)c3)[nH]c2=S)cc1	VHR inh abs 50.6 (no result: ugtP null kill, RN4220 kill)
Cc1cc(C(F)F)nn1CC(=O)NC1C(=O)N2C(C(=O)O)=C(CSc3nnnn3C)CSC12 (centres undefined)	ugtP null kill 99.6, RN4220 kill 99.8
COc1ccccc1CNC(=O)C(=O)NC[C@@H](c1cccc2ccccc12)N1CCCC1	none (no result: ugtP null kill, CCHFV vOTU inh, RN4220 kill, VHR inh abs)
CCOc1ccc2ccccc2c1C(=O)N1CCC(COCc2ccc(F)cc2)CC1	none (no result: ugtP null kill, CCHFV vOTU inh, RN4220 kill, VHR inh abs)
CS(=O)(=O)c1ccc(Nc2nc(CC(=O)NC3CC3)cs2)cc1	none (no result: ugtP null kill, CCHFV vOTU inh, RN4220 kill, VHR inh abs)
COc1cc(C(C2Sc3ncnn3C2=O)N2CCN(C(=O)c3ccco3)CC2)cc(OC)c1OC (centres undefined)	none (no result: ugtP null kill, CCHFV vOTU inh, RN4220 kill, VHR inh abs)
Oc1cccc(C=NNC(=S)NCCN2CCOCC2)c1O	PriA SSB inh 58 (no result: ugtP null kill, CCHFV vOTU inh, RN4220 kill, VHR inh abs)
CC(OC(=O)c1cc(O)c2ccccc2c1O)C(=O)Nc1ccc(C(N)=O)cc1 (centres undefined)	CCHFV vOTU inh 86.1 (no result: VHR inh abs)
CN(C)CCn1nnnc1SCC1=C(C(=O)O)N2C(=O)C(NC(=O)Cc3csc(N)n3)C2SC1 (centres undefined)	ugtP null kill 100.4, RN4220 kill 100.3 (no result: CCHFV vOTU inh, VHR inh abs, PriA SSB inh)
CCC(CC)C(=O)Nc1cc(-c2cn3nc(OC)ccc3n2)ccc1C	none (no result: ugtP null kill, CCHFV vOTU inh, RN4220 kill, VHR inh abs)
COc1ccccc1/C=C/CN1CCC(Oc2ccc(C(=O)N3CCCC3)cc2)CC1	VHR inh abs 52.8
O=C(NC[C@]1(O)CCOc2ccccc21)c1cc(=O)c2ccccc2o1	none (no result: ugtP null kill, CCHFV vOTU inh, RN4220 kill, VHR inh abs)
c1cc(N2CCNCC2)nc(N2CCOCC2)n1	none (no result: ugtP null kill, CCHFV vOTU inh, RN4220 kill, VHR inh abs)
COc1ccc(OC)c(S(=O)(=O)N2CCCC(c3nnc(-c4cccs4)o3)C2)c1 (centres undefined)	none (no result: ugtP null kill, CCHFV vOTU inh, RN4220 kill, VHR inh abs)
N#CC1=C2N=C(N)c3c(sc4c3CCCCC4)N2C2=C(C(=O)CCC2)C1c1ccccc1 (centres undefined)	PriA SSB inh 44
O=C(CNCCO)NC1C2CC3CC(C2)CC1C3 (centres undefined)	none (no result: ugtP null kill, CCHFV vOTU inh, RN4220 kill, VHR inh abs)
COc1ccc(OC)c2sc(NC(=O)C3CCN(S(=O)(=O)c4cccs4)CC3)nc12	none (no result: ugtP null kill, CCHFV vOTU inh, RN4220 kill, VHR inh abs)
O=[N+]([O-])c1cnc(Nc2ccc(S(=O)(=O)Nc3nccs3)cc2)c([N+](=O)[O-])c1	PriA SSB inh 38.0 (no result: ugtP null kill, CCHFV vOTU inh, RN4220 kill, VHR inh abs)
Cn1nnnc1SCC1=C(C(=O)O)N2C(=O)C(NC(=O)C3CC3c3ccccc3)C2SC1 (centres undefined)	ugtP null kill 99.6, RN4220 kill 100.2
CNC(=O)C(=O)NN=Cc1ccc(Br)cc1	none (no result: ugtP null kill, CCHFV vOTU inh, RN4220 kill, VHR inh abs)
Brc1ccc(C=Nc2ccc(Nc3ccccc3)cc2)s1	PriA SSB inh 88 (no result: CCHFV vOTU inh)
O=C(O)c1cc2c(cn1)[nH]c1ccccc12	PriA SSB inh 80 (no result: ugtP null kill, RN4220 kill)
Cc1ccc2c(CN3CCC(C)CC3)cc(=O)oc2c1C	VHR inh abs 53.0
O=C(CN1CC(=O)Oc2ccccc21)OCC(=O)c1cccc(Br)c1	PriA SSB inh 77 (no result: ugtP null kill, CCHFV vOTU inh, RN4220 kill)
COCCn1c(-c2ccc(OC)cc2)c[nH]c1=S	none (no result: ugtP null kill, CCHFV vOTU inh, RN4220 kill, VHR inh abs)
O=C(Nc1cnc2ccnn2c1)Nc1c(F)cccc1F	none (no result: ugtP null kill, CCHFV vOTU inh, RN4220 kill, VHR inh abs)
CCc1ccc(S(=O)(=O)/N=C2\C=C(Nc3ccc(O)cc3)C(=O)c3ccccc32)cc1	none (no result: ugtP null kill, CCHFV vOTU inh, RN4220 kill, PriA SSB inh)
CCCCCCC(NC(=O)c1ccc(C)cc1)C(=O)O (centres undefined)	PriA SSB inh 56.6 (no result: VHR inh abs)

Screening data (PubChem BioAssay)
